Test [1] can be described thus: NCI Yeast Anticancer Drug Screen. Data for the rad50 strain (AID 155).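 Also: 0% = growth of vehicle-only cultures of the same strain.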 The note with it: S. cerevisiae rad50 strain growth inhibition, hits give high values. The method in brief: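 Vehicle-treated cultures provide the reference for the growth inhibition reported for compound-exposed, repair-deficient yeast.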
The nature of test [2]: NCI Yeast Anticancer Drug Screen. Data for the mec2-1 strain (AID 157). To be noted: S. cerevisiae mec2-1 strain, hits give high values. The essentials: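 Growth inhibition is read against vehicle-treated controls after compound exposure of the mec2-1 yeast strain, which is defective in DNA damage repair or cell cycle control.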
Test [3] can be described thus: NCI Yeast Anticancer Drug Screen. Data for the sgs1 mgt1 strain (AID 161).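 Also: 0% = growth of cultures given vehicle only.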 To be noted: S. cerevisiae sgs1 mgt1 strain, hits give high values. The method in brief:
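Compounds are added to genetically altered yeast, and growth is compared with cultures given vehicle alone to give percent inhibition.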

Test [4] is described as follows: NCI Yeast Anticancer Drug Screen. Data for the cln2 rad14 strain (AID 165).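 Also: 0% = growth equal to vehicle treated cultures.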 The note with it: S. cerevisiae cln2 rad14 strain, hits give high values. The method in brief: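 Growth inhibition, relative to vehicle-treated controls, is the read-out. The test organism is a yeast strain with defined genetic alterations, cln2 rad14.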
Test [5] in a line: NCI Yeast Anticancer Drug Screen. Data for the bub3 strain (AID 167). The note with it: S. cerevisiae bub3 mutant strain, hits give high values. The essentials:
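Mutant yeast screening strain plus compound; vehicle-treated cultures serve as the 0% inhibition reference.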

Test [6] in a line: NCI Yeast Anticancer Drug Screen. Data for the mlh1 rad18 strain (AID 175). To be noted: S. cerevisiae mlh1 rad18 strain growth inhibition, hits give high values. The essentials:
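Cells of a genetically altered yeast strain, deficient in DNA damage repair, were treated with compound. Their growth was then compared with that of vehicle-treated cultures to give inhibition.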

Setting [7] is: at 5.0 µM (retest, dose inferred, filed as 0.5).
The mark [8] stands for this setting: at 50.0 µM (retest, dose inferred, filed as 5.0).

About 79,000 compounds went through this panel and 15% of them were active in at least one assay; those are over-represented in the sample as a whole. Values without a mark were called inactive. Activity calls are given as the source filed them. Rule as the data show it: active = growth inhibition above about 70%; inactive = the rest.

In the case of `Cc1ccc([C@H]2N[C@@H]2c2ccccn2)cc1`, the growth inhibition in test [1] (setting [7]) is -16%; in test [1] (setting [8]), -22%; in test [1] (at 50.0 µM) it was 6.35%; in test [2] (setting [7]) it was -18%; in test [2] (setting [8]), 1%; in test [2] (at 50.0 µM) it was 7%. Moreover, the growth inhibition in test [3] (setting [7]) is -5%; in test [3] (setting [8]), -12%; in test [3] (at 50.0 µM) it was 3.45%; in test [4] (setting [7]), -15%; in test [4] (setting [8]), -5%; in test [4] (at 50.0 µM), 30.1%. Further, the growth inhibition in test [5] (setting [7]) was -4%; in test [5] (setting [8]) it was -2%; in test [5] (at 50.0 µM), -2.75%; in test [6] (setting [7]), -5%; in test [6] (setting [8]) it was -10%; in test [6] (at 50.0 µM) it was 19%.

As to `N#C[SH2+].N#C[SH2+].N#C[SH2+].N#C[SH2+].[Cu+2].c1ccc(C[P+](c2ccccc2)(c2ccccc2)c2ccccc2)cc1`, the growth inhibition in test [1] (setting [7]) was 14%; in test [1] (setting [8]), 87% (active); in test [1] (at 50.0 µM), 96.8% (active); in test [2] (setting [7]) it was 5%; in test [2] (setting [8]), 95% (active); in test [2] (at 50.0 µM) it was 97.8% (active). The growth inhibition in test [3] (setting [7]) is 21%; in test [3] (setting [8]), 91% (active); in test [3] (at 50.0 µM), 97.9% (active); in test [4] (setting [7]), -8%; in test [4] (setting [8]), 82% (active); in test [4] (at 50.0 µM) it was 90.7% (active). The growth inhibition in test [5] (setting [7]) is 5%; in test [5] (setting [8]), 90% (active); in test [5] (at 50.0 µM) it was 92.9% (active); in test [6] (setting [7]), 45%; in test [6] (setting [8]) it was 97% (active); in test [6] (at 50.0 µM) it was 97.2% (active).

`O=P(CP(=O)(c1ccccc1)c1ccccc1)(c1ccccc1)c1ccccc1.[CH3][Sn]([CH3])([Cl])[Cl]`: the growth inhibition is 6% in test [1] (setting [7]); 27% in test [1] (setting [8]); 21.4% in test [1] (at 50.0 µM); 21% in test [2] (setting [7]); 9% in test [2] (setting [8]); 89.3% (active) in test [2] (at 50.0 µM). Further, the growth inhibition in test [3] (setting [7]) was 5%; in test [3] (setting [8]), 8%; in test [3] (at 50.0 µM), 22.9%; in test [4] (setting [7]) it was 3%; in test [4] (setting [8]), -12%; in test [4] (at 50.0 µM), 8.35%. Besides, the growth inhibition in test [5] (setting [7]) is 0%; in test [5] (setting [8]) it was 8%; in test [5] (at 50.0 µM), 4.25%; in test [6] (setting [7]), 2%; in test [6] (setting [8]) it was 15%; in test [6] (at 50.0 µM) it was 19.4%.

With `c1cc[c]([Pb]([c]2ccccc2)[c]2ccccc2)cc1.c1cc[c]([Pb]([c]2ccccc2)[c]2ccccc2)cc1`, the growth inhibition in test [1] (setting [7]) is 99% (active); in test [1] (setting [8]), 98% (active); in test [1] (at 50.0 µM), 99% (active); in test [2] (setting [7]), 100% (active); in test [2] (setting [8]) it was 99% (active); in test [2] (at 50.0 µM), 99.5% (active). Moreover, the growth inhibition in test [3] (setting [7]) was 100% (active); in test [3] (setting [8]), 99% (active); in test [3] (at 50.0 µM) it was 99.5% (active); in test [4] (setting [7]), 99% (active); in test [4] (setting [8]), 98% (active); in test [4] (at 50.0 µM) it was 99% (active). Also, the growth inhibition is 99% (active) in test [5] (setting [7]); 97% (active) in test [5] (setting [8]); 99.4% (active) in test [5] (at 50.0 µM); 100% (active) in test [6] (setting [7]); 99% (active) in test [6] (setting [8]); 99.2% (active) in test [6] (at 50.0 µM).

As to `Nc1c(Cl)cccc1C(=O)O`, the growth inhibition in test [1] (setting [7]) was 3%; in test [1] (setting [8]) it was 4%; in test [1] (at 50.0 µM), 54%; in test [2] (setting [7]) it was -2%; in test [2] (setting [8]), 0%; in test [2] (at 50.0 µM) it was 26.8%. In addition, the growth inhibition in test [3] (setting [7]) was 1%; in test [3] (setting [8]) it was 6%; in test [3] (at 50.0 µM), 45.7%; in test [4] (setting [7]) it was -4%; in test [4] (setting [8]), -7%; in test [4] (at 50.0 µM), 13.4%. Besides, the growth inhibition in test [5] (setting [7]) is 3%; in test [5] (setting [8]) it was 1%; in test [5] (at 50.0 µM) it was 23.9%; in test [6] (setting [7]), 2%; in test [6] (setting [8]) it was 5%; in test [6] (at 50.0 µM) it was 34.9%.

Consider `CC1CCC2(OC1)OC1CC3C4CC=C5CC(OC6OC(CO)C(OC7OC(C)C(OC8OC(C)C(O)C(O)C8O)C(O)C7O)C(O)C6OC6OC(C)C(O)C(O)C6O)CCC5(C)C4CCC3(C)C1C2C` (stereo not given), for which the growth inhibition in test [1] (setting [7]) is 100% (active); in test [1] (setting [8]), 94% (active); in test [1] (at 50.0 µM), 87.3% (active); in test [2] (setting [7]) it was 99% (active); in test [2] (setting [8]) it was 96% (active); in test [2] (at 50.0 µM), 81.5% (active). Besides, the growth inhibition in test [3] (setting [7]) is 99% (active); in test [3] (setting [8]), 95% (active); in test [3] (at 50.0 µM), 84% (active); in test [4] (setting [7]), 99% (active); in test [4] (setting [8]), 95% (active); in test [4] (at 50.0 µM), 86.7% (active). Besides, the growth inhibition was 99% (active) in test [5] (setting [7]); 95% (active) in test [5] (setting [8]); 89.2% (active) in test [5] (at 50.0 µM); 98% (active) in test [6] (setting [7]); 91% (active) in test [6] (setting [8]); 86.5% (active) in test [6] (at 50.0 µM).

For the molecule `CCOc1ccc(/C=C/[N+](=O)[O-])cc1[N+](=O)[O-]`, the growth inhibition in test [1] (setting [7]) is 11%; in test [1] (setting [8]), 98% (active); in test [1] (at 50.0 µM), 95.6% (active); in test [2] (setting [7]) it was 7%; in test [2] (setting [8]), 99% (active); in test [2] (at 50.0 µM), 99.6% (active). Moreover, the growth inhibition in test [3] (setting [7]) was 9%; in test [3] (setting [8]) it was 99% (active); in test [3] (at 50.0 µM), 99.5% (active); in test [4] (setting [7]) it was 16%; in test [4] (setting [8]), 99% (active); in test [4] (at 50.0 µM), 99% (active). Also, the growth inhibition in test [5] (setting [7]) is 9%; in test [5] (setting [8]), 99% (active); in test [5] (at 50.0 µM), 99.3% (active); in test [6] (setting [7]), 12%; in test [6] (setting [8]), 99% (active); in test [6] (at 50.0 µM), 99.3% (active).

As for `C[C@]12CC[C@H]3[C@@H](CCC4=CC(=O)CC[C@@H]43)[C@@H]1CC[C@@H]2OC1(O)C(=O)c2ccccc2C1=O`, the growth inhibition in test [1] (setting [7]) was -7%; in test [1] (setting [8]) it was 47%; in test [1] (at 50.0 µM) it was 65.2%; in test [2] (setting [7]), -6%; in test [2] (setting [8]), 21%; in test [2] (at 50.0 µM), 27.4%. Also, the growth inhibition is -2% in test [3] (setting [7]); 59% in test [3] (setting [8]); 74.8% (active) in test [3] (at 50.0 µM); -16% in test [4] (setting [7]); 22% in test [4] (setting [8]); 20.5% in test [4] (at 50.0 µM). In addition, the growth inhibition in test [5] (setting [7]) is -8%; in test [5] (setting [8]), 44%; in test [5] (at 50.0 µM) it was 69.9%; in test [6] (setting [7]) it was 11%; in test [6] (setting [8]), 44%; in test [6] (at 50.0 µM) it was 61.7%.

On to `[Br][Hg][CH2]COC[CH2][Hg][Br]`, for which the growth inhibition in test [1] (setting [7]) was 95% (active); in test [1] (setting [8]) it was 99% (active); in test [1] (at 50.0 µM), 99.4% (active); in test [2] (setting [7]), 98% (active); in test [2] (setting [8]), 100% (active); in test [2] (at 50.0 µM) it was 99.6% (active). The growth inhibition was 98% (active) in test [3] (setting [7]); 51% in test [3] (setting [8]); 99.5% (active) in test [3] (at 50.0 µM); 83% (active) in test [4] (setting [7]); 99% (active) in test [4] (setting [8]); 98.8% (active) in test [4] (at 50.0 µM). Moreover, the growth inhibition in test [5] (setting [7]) was 96% (active); in test [5] (setting [8]), 99% (active); in test [5] (at 50.0 µM) it was 99% (active); in test [6] (setting [7]) it was 95% (active); in test [6] (setting [8]) it was 99% (active); in test [6] (at 50.0 µM), 99.1% (active).

Regarding `CCC[As](CCC)SC1CCC2(C)C(=CCC3C4CCC(=O)C4(C)CCC32)C1` (stereo not given), the growth inhibition in test [1] (setting [7]) was 17%; in test [1] (setting [8]), 98% (active); in test [1] (at 50.0 µM), 49.5%; in test [2] (setting [7]), 9%; in test [2] (setting [8]), 87% (active); in test [2] (at 50.0 µM) it was 3.1%. Also, the growth inhibition in test [3] (setting [7]) is 19%; in test [3] (setting [8]), 84% (active); in test [3] (at 50.0 µM) it was 82% (active); in test [4] (setting [7]), -3%; in test [4] (setting [8]), 89% (active); in test [4] (at 50.0 µM) it was 34.8%. Besides, the growth inhibition is 0% in test [5] (setting [7]); 77% (active) in test [5] (setting [8]); 17.4% in test [5] (at 50.0 µM); 11% in test [6] (setting [7]); 97% (active) in test [6] (setting [8]); 88.5% (active) in test [6] (at 50.0 µM).

The record behind these values is PubChem BioAssay (NCI).
